# Activity calls are given as the source filed them. The calls were made as follows: active = hit-call score of the fitted dose curve at least 0.9, where 1 is the maximum; inactive = score below 0.9.
# Target: human MARK1 CAMK Kinase, MARK1 (gene 4139) (UniProt Q9P0L2)
# Experiment: ERF_FR_ENZ_hMARK1: Eurofins (ERF) Enzymatic Radiometric [Km ATP] KinaseProfiler LeadHunter Assay for human MARK1 CAMK Kinase
# Experimental: ERF_FR_ENZ_hMARK1 is a biochemical, single-readout assay that uses extracted gene-proteins in a cell-free assay. Measurements were taken 0.5 hour after chemical dosing in a 96-well plate. See MARK1 Human CAMK Kinase Enzymatic LANCE Assay [Km ATP], Cerep.ERF_FR_ENZ_hMARK1 is an assay component calculated from the ERF_FR_ENZ_hMARK1 assay. It is designed to measure enzyme activity using a type of enzyme reporter as detected by fluorescence intensity with LANCE technology.Data from the assay component ERF_FR_ENZ_hMARK1 was analyzed at the assay endpoint, ERF_FR_ENZ_hMARK1, in the positive analysis fitting direction relative to DMSO as the negative control and baseline of activity. Using a type of enzyme reporter, loss-of-signal activity can be used to understand changes in enzymatic activity as they relate to gene MARK1. To generalize the intended target to other relatable targets, this assay endpoint is annotated to the kinase intended target family, where the subfamily is serine/threonine kinase.
# […] is incubated with 50 mM Na-b-glycerophosphate pH 7.5, 0.1 mM EGTA, 30 uM […], 10 mM MgAcetate and [gamma-33P]-ATP (specific activity and concentration as required). The reaction is initiated by the […] addition of the Mg/ATP mix. After incubation for 40 minutes at room temperature, the reaction is stopped by the addition of phosphoric acid to a concentration of 0.5%. […]
# human MARK1 CAMK Kinase, MARK1 (gene 4139), sequence (Q9P0L2 whole entry, looked up): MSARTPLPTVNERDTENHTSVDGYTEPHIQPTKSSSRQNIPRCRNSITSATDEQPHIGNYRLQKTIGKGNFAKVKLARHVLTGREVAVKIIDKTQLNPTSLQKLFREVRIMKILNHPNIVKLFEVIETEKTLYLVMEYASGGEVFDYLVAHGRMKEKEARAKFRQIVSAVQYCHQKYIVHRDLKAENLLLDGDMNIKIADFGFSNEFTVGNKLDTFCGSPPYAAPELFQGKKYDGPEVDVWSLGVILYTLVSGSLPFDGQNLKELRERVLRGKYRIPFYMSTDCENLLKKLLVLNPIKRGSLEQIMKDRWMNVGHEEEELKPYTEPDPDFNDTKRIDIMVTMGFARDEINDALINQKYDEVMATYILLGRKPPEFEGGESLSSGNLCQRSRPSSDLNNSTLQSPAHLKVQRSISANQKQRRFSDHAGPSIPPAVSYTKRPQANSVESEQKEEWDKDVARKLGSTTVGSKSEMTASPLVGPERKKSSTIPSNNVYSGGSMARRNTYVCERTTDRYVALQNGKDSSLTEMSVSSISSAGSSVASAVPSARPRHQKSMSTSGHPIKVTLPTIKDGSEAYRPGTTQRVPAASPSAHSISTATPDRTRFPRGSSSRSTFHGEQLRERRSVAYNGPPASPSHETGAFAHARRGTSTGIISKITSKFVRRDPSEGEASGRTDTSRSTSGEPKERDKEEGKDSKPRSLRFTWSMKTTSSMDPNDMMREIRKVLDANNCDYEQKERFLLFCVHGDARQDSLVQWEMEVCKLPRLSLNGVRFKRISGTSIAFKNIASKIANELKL
row,Structure (SMILES),outcome
1,O=C(/C=C/c1ccc(O)cc1)CC(=O)/C=C/c1ccc(O)cc1,inactive

# Source: PubChem BioAssay AID2284133 (EPA ToxCast)
